According to PubChem BioAssay AID1159580 (chemical genetic matrix, 2015):
Hit rate of the full screen: of about 5,500 compounds, about 2,000 (36%) were called active. Another 18% or so got no clear call; they are omitted. No stated cut-off is given here; in the data, active means normalized growth mostly below about 0.91 (no sharp cut-off); inconclusive means no clear call, values can overlap the other calls; inactive means mostly above about 0.92. The list shows a part of the results.

Assay: chemical genetic growth profiling, strain panel (AID 1159580);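 further: tested at 20 µM; growth read once vehicle control cultures reached saturation at 30 °C; 1 = growth at the plate median or of vehicle wells; lower values mean less growth of the strain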
Settings: growth OD

Measured: normalized growth

COc1ccc2c(c1C(C)C)CCC1C(C)(C)C(=O)CCC21C (stereo unspecified)
active: S. cerevisiae deletion strains, locus YNL307C, strain MCK1, hits give low values 0.854
inactive: S. cerevisiae deletion strains, locus YAL013W, strain DEP1, hits give low values 1 | S. cerevisiae deletion strains, locus YBR021W, strain FUR4, hits give low values 1 | S. cerevisiae deletion strains, locus YBR229C, strain ROT2, hits give low values 0.988 | S. cerevisiae deletion strains, locus YCL029C, strain bik1, hits give low values 0.955 | S. cerevisiae deletion strains, locus YDL035C, strain GPR1, hits give low values 0.972 | S. cerevisiae deletion strains, locus YDL074C, strain BRE1, hits give low values 0.969 | S. cerevisiae deletion strains, locus YDL101C, strain DUN1, hits give low values 0.996 | S. cerevisiae deletion strains, locus YDL134C, strain PPH21, hits give low values 0.976 | S. cerevisiae deletion strains, locus YDL185W, strain tfp1, hits give low values 0.982 | S. cerevisiae deletion strains, locus YDL192W, strain arf1, hits give low values 0.974 | S. cerevisiae deletion strains, locus YDR101C, strain arx1, hits give low values 0.981 | S. cerevisiae deletion strains, locus YDR150W, strain NUM1, hits give low values 0.96 | S. cerevisiae deletion strains, locus YDR162C, strain NBP2, hits give low values 0.983 | S. cerevisiae deletion strains, locus YDR318W, strain mcm21, hits give low values 0.968 | S. cerevisiae deletion strains, locus YDR388W, hits give low values 0.977 | S. cerevisiae deletion strains, locus YDR502C, strain sam2, hits give low values 0.982 | S. cerevisiae deletion strains, locus YEL061C, strain CIN8, hits give low values 0.988 | S. cerevisiae deletion strains, locus YER110C, hits give low values 0.982 | S. cerevisiae deletion strains, locus YER155C, strain BEM2, hits give low values 0.991 | S. cerevisiae deletion strains, locus YER167W, strain BCK2, hits give low values 0.95 | S. cerevisiae deletion strains, locus YGL078C, strain dbp3, hits give low values 0.977 | S. cerevisiae deletion strains, locus YGL086W, strain mad1, hits give low values 0.961 | S. cerevisiae deletion strains, locus YGL248W, strain PDE1, hits give low values 0.976 | S. cerevisiae deletion strains, locus YGR078C, strain PAC10, hits give low values 1 | S. cerevisiae deletion strains, locus YGR135W, strain pre9, hits give low values 0.984 | S. cerevisiae deletion strains, locus YGR229C, strain SMI1, hits give low values 0.974 | S. cerevisiae deletion strains, locus YGR252W, strain gcn5, hits give low values 0.98 | S. cerevisiae deletion strains, locus YHR030C, strain SLT2, hits give low values 0.979 | S. cerevisiae deletion strains, locus YHR079C, strain IRE1 (second series), hits give low values 0.96 | S. cerevisiae deletion strains, locus YHR094C, strain hxt1, hits give low values 0.974 | S. cerevisiae deletion strains, locus YHR129C, strain ARP1, hits give low values 0.983 | S. cerevisiae deletion strains, locus YHR200W, strain rpn10, hits give low values 0.955 | S. cerevisiae deletion strains, locus YIL066C, strain RNR3, hits give low values 0.979 | S. cerevisiae deletion strains, locus YIL073C, strain SPO22, hits give low values 0.921 | S. cerevisiae deletion strains, locus YIL125W, strain kgd1, hits give low values 0.971 | S. cerevisiae deletion strains, locus YIR030C, strain dcg1, hits give low values 0.97 | S. cerevisiae deletion strains, locus YJL095W, strain BCK1, hits give low values 0.954 | S. cerevisiae deletion strains, locus YJL134W, strain LCB3, hits give low values 0.983 | S. cerevisiae deletion strains, locus YJL168C, strain set2, hits give low values 0.984 | S. cerevisiae deletion strains, locus YJL187C, strain SWE1 (second series), hits give low values 0.986 | S. cerevisiae deletion strains, locus YJR043C, strain POL32, hits give low values 0.962 | S. cerevisiae deletion strains, locus YJR075W, strain HOC1, hits give low values 1 | S. cerevisiae deletion strains, locus YKL009W, strain mrt4, hits give low values 0.966 | S. cerevisiae deletion strains, locus YKL068W, hits give low values 0.976 | S. cerevisiae deletion strains, locus YKL085W, strain MDH1 (second series), hits give low values 0.967 | S. cerevisiae deletion strains, locus YKL085W, strain MDH1, hits give low values 0.967 | S. cerevisiae deletion strains, locus YKL190W, strain CNB1, hits give low values 0.988 | S. cerevisiae deletion strains, locus YKR001C, strain vps1, hits give low values 0.979 | S. cerevisiae deletion strains, locus YLR039C, strain RIC1, hits give low values 0.995 | S. cerevisiae deletion strains, locus YLR058C, strain SHM2, hits give low values 0.981 | S. cerevisiae deletion strains, locus YLR102C, strain apc9, hits give low values 0.978 | S. cerevisiae deletion strains, locus YLR262C, strain YPT6, hits give low values 0.994 | S. cerevisiae deletion strains, locus YLR268W, strain sec22, hits give low values 0.995 | S. cerevisiae deletion strains, locus YLR330W, strain CHS5, hits give low values 0.985 | S. cerevisiae deletion strains, locus YLR342W, strain FKS1 (second series), hits give low values 0.973 | S. cerevisiae deletion strains, locus YLR371W, strain rom2, hits give low values 0.979 | S. cerevisiae deletion strains, locus YLR418C, strain cdc73, hits give low values 0.946 | S. cerevisiae deletion strains, locus YML016C, strain PPZ1, hits give low values 0.978 | S. cerevisiae deletion strains, locus YML032C, strain rad52, hits give low values 0.964 | S. cerevisiae deletion strains, locus YML124C, strain tub3, hits give low values 0.961 | S. cerevisiae deletion strains, locus YMR078C, strain ctf18, hits give low values 0.96 | S. cerevisiae deletion strains, locus YMR223W, strain ubp8, hits give low values 0.959 | S. cerevisiae deletion strains, locus YMR263W, strain SAP30, hits give low values 1.01 | S. cerevisiae deletion strains, locus YMR307W, strain GAS1, hits give low values 0.84 | S. cerevisiae deletion strains, locus YNL067W, strain RPL9B, hits give low values 1.01 | S. cerevisiae deletion strains, locus YNL128W, strain TEP1, hits give low values 1.01 | S. cerevisiae deletion strains, locus YNL153C, strain GIM3, hits give low values 1 | S. cerevisiae deletion strains, locus YNL233W, strain BNI4, hits give low values 0.98 | S. cerevisiae deletion strains, locus YNL250W, strain rad50, hits give low values 0.972 | S. cerevisiae deletion strains, locus YNL271C, strain bni1, hits give low values 0.977 | S. cerevisiae deletion strains, locus YNL298W, strain CLA4, hits give low values 0.982 | S. cerevisiae deletion strains, locus YNL322C, strain KRE1, hits give low values 0.992 | S. cerevisiae deletion strains, locus YNR052C, strain pop2, hits give low values 0.991 | S. cerevisiae deletion strains, locus YOL006C, strain TOP1, hits give low values 0.896 | S. cerevisiae deletion strains, locus YOL012C, strain htz1 1.19 | S. cerevisiae deletion strains, locus YOL147C, strain pex11, hits give low values 0.975 | S. cerevisiae deletion strains, locus YOR061W, strain CKA2, hits give low values 0.977 | S. cerevisiae deletion strains, locus YOR069W, strain VPS5, hits give low values 0.983 | S. cerevisiae deletion strains, locus YOR136W, strain idh2, hits give low values 0.981 | S. cerevisiae deletion strains, locus YOR144C, strain elg1, hits give low values 0.978 | S. cerevisiae deletion strains, locus YOR184W, strain ser1, hits give low values 0.899 | S. cerevisiae deletion strains, locus YOR316C, strain cot1, hits give low values 0.967 | S. cerevisiae deletion strains, locus YPL055C, strain LGE1, hits give low values 1.01 | S. cerevisiae deletion strains, locus YPL241C, strain CIN2, hits give low values 0.984 | S. cerevisiae deletion strains, locus YPR119W, strain clb2, hits give low values 0.971 | S. cerevisiae deletion strains, locus YPR141C, strain kar3, hits give low values 0.97 | S. cerevisiae deletion strains, locus YPR163C, strain tif3, hits give low values 0.984 | S. cerevisiae deletion strains, locus YPR167C, strain met16, hits give low values 0.97 | S. cerevisiae deletion strains, strain wtn01, hits give low values 0.975 | S. cerevisiae strains, strain wild type, hits give low values 0.998
